Source: PubChem
CSC inhib = cancer stem cell viability inhibitors, primary screen, luminescence. AID 2717, 2010. inhibition, % at 7.5 µM. 300,000 tested, 1.1% active. cancer stem cell-like cells viability; in the data active = inhibition above about 75%; tested in HMLE shEcad cells
Mdm2-MdmX inh = inhibitors of human Mdm2-MdmX association, primary screen, cell-based, luminescence, split luciferase, SaOS-2, uHTS; Protein Mdm4 (Homo sapiens) + E3 ubiquitin-protein ligase Mdm2 (Homo sapiens), …; SaOS-2 split-luciferase Mdm2/MdmX complementation; inhibition, % at 8 µM; 330,000 tested, 3% active;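 active = inhibition of at least 50% at 8 µM in the primary screen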
Target sequence (O15151 whole entry, looked up): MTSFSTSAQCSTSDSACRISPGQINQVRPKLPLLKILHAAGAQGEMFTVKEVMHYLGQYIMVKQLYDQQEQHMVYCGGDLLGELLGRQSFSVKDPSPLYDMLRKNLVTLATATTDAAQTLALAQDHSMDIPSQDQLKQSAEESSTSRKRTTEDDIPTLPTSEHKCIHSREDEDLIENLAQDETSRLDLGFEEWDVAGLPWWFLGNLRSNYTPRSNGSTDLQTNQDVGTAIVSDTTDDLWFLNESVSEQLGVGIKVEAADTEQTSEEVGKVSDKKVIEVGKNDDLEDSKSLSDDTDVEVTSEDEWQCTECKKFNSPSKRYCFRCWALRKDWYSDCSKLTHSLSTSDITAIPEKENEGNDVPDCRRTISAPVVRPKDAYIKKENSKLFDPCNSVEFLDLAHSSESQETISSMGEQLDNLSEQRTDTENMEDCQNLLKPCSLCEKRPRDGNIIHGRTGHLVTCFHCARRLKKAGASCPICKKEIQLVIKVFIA
Target sequence (Q00987 whole entry, looked up): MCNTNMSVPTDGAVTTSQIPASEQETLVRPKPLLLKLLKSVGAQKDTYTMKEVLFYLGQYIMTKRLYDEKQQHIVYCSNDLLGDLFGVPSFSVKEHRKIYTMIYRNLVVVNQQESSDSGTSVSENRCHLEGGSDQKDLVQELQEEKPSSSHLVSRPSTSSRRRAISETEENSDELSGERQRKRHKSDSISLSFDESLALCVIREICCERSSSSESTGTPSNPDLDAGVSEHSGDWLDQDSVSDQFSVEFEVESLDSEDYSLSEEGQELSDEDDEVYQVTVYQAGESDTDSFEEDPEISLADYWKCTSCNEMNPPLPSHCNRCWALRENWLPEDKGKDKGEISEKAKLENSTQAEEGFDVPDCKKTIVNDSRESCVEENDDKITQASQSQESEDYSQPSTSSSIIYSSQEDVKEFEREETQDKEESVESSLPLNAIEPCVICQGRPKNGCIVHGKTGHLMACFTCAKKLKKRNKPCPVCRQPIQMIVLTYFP
Gli-Sufu block = Gli-Sufu pathway antagonists, primary screen, luciferase luminescence, Sufu-KO-LIGHT cells, uHTS. Sufu-KO-LIGHT fibroblasts, Gli luciferase reporter luminescence. inhibition, % at 5 µM. AID 588413, 2011. 340,000 tested, 0.74% active;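 active = inhibition above about 55%, limit read from the data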;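 also: 0% = DMSO-treated cells and 100% = wells with medium but no cells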
697 NFkB inh = inhibitors of PMA/ionomycin-induced NF-kB reporter, 697 cells, primary screen, B-cell NF-kB inhibitor project, cell-based, luminescence, uHTS; 697 B-cell NF-kB luciferase reporter, 16 h; inhibition, % at 4 µM; 330,000 tested, 0.33% active; in the data active = inhibition above about 35%
aSyn UTR inh = MLPCN primary screen, SNCA 5' untranslated region | alpha-synuclein 5'UTR reporter, inhibitor activity | inhibition, % (tested at 7.5 µM) | 300,000 tested, 0.82% active; in the data active = inhibition above about 60%;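 also: H4 neuroglioblastoma cells stably carrying SNCA 5'UTR luciferase fusion; 0% = DMSO wells and 100% = positive control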
Jurkat NFkB inh = inhibitors of induced NF-kB luciferase reporter, primary screen, TCR NF-kB activation inhibitor project, cell-based, luminescence, uHTS | 330,000 tested, 0.53% active | Jurkat, PMA/ionomycin-induced NF-kB luciferase reporter | inhibition, % at 4 µM; in the data active = inhibition above about 50%
* marks the source's active call; other numbers are inactive results; / = no result given. Sampled rows, rich in hits. Any-hit rate of the full collection: about 4.5%.

SMILES	CSC inhib	Mdm2-MdmX inh	Gli-Sufu block	697 NFkB inh	aSyn UTR inh	Jurkat NFkB inh
CCCc1ccc(Oc2cn[nH]c2-c2ccc(O)c(C)c2O)cc1	123*	24	7	-5	-12	-10
Cc1ccc(-n2nnc(-c3nccs3)n2)cc1	13	23	-15	-70	95*	-41
Cc1c(NC(=O)CSc2nnc(-c3cccc(Cl)c3)o2)c(=O)n(-c2ccccc2)n1C	-14	4	0	-8	-16	-18
COc1ccccc1/C=C1\S/C(=N/NC(=O)c2cccc(Br)c2)NC1=O	114*	50	-12	-27	7	-13
Cc1ccc(CN2C(=O)c3ccccc3NC2c2cc(Br)ccc2O)cc1 (stereo not drawn)	110*	11	-15	1	28	-10
CCc1nnc(NC(=O)c2ccc(C)o2)s1	-41	18	-13	-21	-47	-13
O=C(Nc1ccc(-c2ccc3nncn3n2)cc1)c1ccc(Br)o1	2	29	13	25	8	6
CCOC(=O)C1CCCc2c1[nH]c1c(C(=O)O)cccc21 (stereo not drawn)	-5	16	5	2	23	9
O=c1[nH]c(=O)n(C2C[C@H](O)[C@@H](CO)O2)cc1C(F)(F)F (stereo partly drawn)	76*	31	30	28	/	18
Cn1nc(-c2ccc(Cl)cc2)c2cc(C(=O)NCCCN3CCCC3)sc21	82*	50	15	8	-39	-24
COc1ccc(C2C(C(=O)Nc3cccc(C)n3)CCC(=O)N2c2ccc(OC)cc2)cc1 (stereo not drawn)	-11	20	0	-30	73*	-12
Fc1cccc(Nc2ncnc3sccc23)c1	41	-8	-7	-17	-30	2
O=C(COC(=O)Cc1ccccc1F)NC(=O)NC1CCCC1	-17	9	8	-4	/	-7
CCOC(=O)c1ccc(NC(=O)COc2ccc(CNCCO)cc2OCC)cc1	4	2	17	9	-8	3
O=S1(=O)CCOC(CO)CN1Cc1ccc(Cl)c(Cl)c1 (stereo not drawn)	/	7	4	3	/	/
Brc1ccc(/C=N/Nc2ccccc2)cc1	79*	-16	-41	17	-92	10
Clc1ccc(C(c2ccccc2Cl)C(Cl)Cl)cc1 (stereo not drawn)	98*	35	0	-4	/	10
CC(=O)N1CCN(c2ccccc2NC(=O)COc2ccccc2C)CC1	-12	-3	16	0	13	4
COc1ccc(C(O)(CCc2ccccc2)CCN2CCCCC2)cc1 (stereo not drawn)	14	18	-18	-1	-3	-5
O=C(Nc1ccc(OC(F)(F)F)cc1)c1ccc2ccccc2n1	-13	-20	-1	-31	-27	10
COc1cccc(C2Nc3ccccc3C(=O)N2Cc2ccccc2)c1 (stereo not drawn)	-5	-9	1	-23	79*	-33
Cc1ccc(N2C(=O)NC(NS(=O)(=O)c3ccccc3)(C(F)(F)F)C2=O)cc1C (stereo not drawn)	-9	14	-6	13	-15	0
CN(C)C(CNC(=O)c1ccc(S(=O)(=O)Nc2cccc(C(F)(F)F)c2)cc1)c1ccco1 (stereo not drawn)	-5	-4	12	14	6	9
CC(=NNC(=S)Nc1ccccc1Cl)c1ccccn1	/	/	93*	/	/	/
COc1cc(/C=N/NC(N)=S)ccc1OCc1ccc(C)cc1	76*	6	5	-12	-179	-26
SMILES	CSC inhib	Mdm2-MdmX inh	Gli-Sufu block	697 NFkB inh	aSyn UTR inh	Jurkat NFkB inh
Cc1ccc2nc(NC(=O)CSCC(=O)OCC(=O)c3ccccc3)sc2c1	1	/	43	/	62*	/
CN1C(=O)/C(=C/c2cccc(Cl)c2)Sc2ccc(C(=O)NCc3cccnc3)cc21	96*	14	-2	7	5	-10
CN(C(=O)CSc1nnnn1-c1ccc(O)cc1)C1CCCCC1	0	12	-2	15	/	3
Cc1ccc(NNC(=O)c2c(C)noc2C)cc1Cl	98*	14	45	-3	-4	17
Fc1ccc(CNC(=S)NC2CCCCCC2)cc1	-10	13	7	1	-16	-1
O=C(Nc1nnc(-c2ccc(Cl)cc2)o1)c1nc2ccccc2s1	99*	26	33	6	-7	-10
Cc1c(C)c2ccc(OCC(=O)N(C)C)c(C)c2oc1=O	-2	-28	1	-21	-41	-6
COc1ccc(C(=O)/C=C/c2cn(CN3CCN(C)CC3)c3ccccc23)cc1	35	-47	-20	-68	/	6
COc1ccc(/C=C/C(=O)Nc2ccccc2C(=O)O)cc1	7	-69	/	-101	83*	-53
Cc1oncc1-c1csc(-c2ccccc2)n1	-9	5	-15	-66	-82	-35
COc1ccc(CNC(=O)c2csc(Cc3ccccc3)n2)cc1	/	-8	-24	-11	-46	-34
Brc1ccc(Nc2nc(-c3cccnc3)cs2)cc1	7	-125	-52	-61	-161	-99
COc1ccc(CNC(=O)C(=O)NCC2OCCCN2S(=O)(=O)c2cccs2)cc1 (stereo not drawn)	-23	1	-5	8	19	-8
COCCNC(=S)NC12CC3CC(CC(C3)C1)C2	-12	4	-4	15	-7	1
Cc1ccc(/C=N/Nc2cc(C)nc(NCc3ccccc3)n2)cc1	97*	47	7	1	12	17
O=C(NC1CCCC1)C(c1cccnc1)N(Cc1ccccc1)C(=O)c1csnn1 (stereo not drawn)	-15	-4	4	9	-13	-1
Cc1ccc(S[C@@H](CCN2CC[C@H](C(C)(C)C)CCC2=O)c2ccccc2)cc1	108*	18	25	-27	-9	3
CCN1CCN(C(=S)c2ccc(-c3ccccc3)cc2)CC1	4	-11	7	20	66*	12
Cc1cccc2sc(NNC(=O)c3ccc(S(=O)(=O)N4CCCC(C)C4)cc3)nc12 (stereo not drawn)	128*	/	-4	/	78*	/
Cc1ccc(C)c(N2CCN(C(=O)c3cc4c(C)nc5ccccc5c4o3)CC2)c1	13	42	29	-24	35	-3
COc1ccc(CNCC(O)COc2ccc(C(C)(C)c3ccccc3)cc2)cc1 (stereo not drawn)	109*	38	4	-12	10	-2
Clc1cccc(-c2nc(-c3ccccn3)no2)c1	19	21	-21	-112	93*	-14
COCCn1c(=O)c2c(nc3n2CC(C)CN3CCc2ccccc2)n(C)c1=O (stereo not drawn)	2	12	10	2	67*	-5
N#Cc1ccc(CN(c2ccncc2)S(=O)(=O)c2ccccc2)cc1	-1	-5	-15	-6	-1	-8
COC(=O)c1cn(C(=O)c2cc(Br)ccc2Cl)c2ccccc12	-9	16	-1	4	5	-7
COc1ccc(-c2nc3cnccn3c2NCc2ccccc2)cc1SC1CCCCC1	43	20	6	12	30	3
